From PubChem
The list is not random: actives were taken first. Their share in the collection is about 8.9%.
12-hLO inh = blocks human 12-lipoxygenase activity; actives 0.12% (n = 150,000); Potency, µM (highest dose often 57.1 µM), for the others: at the highest dose activity change, negative = inhibition, actives largely listed as inhibitors; purified 12-hLO, xylenol orange hydroperoxide absorbance; note: potency is the fitted concentration of half-maximal effect; nearly all actives have a fitted effect of over 55% in size
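Hydroperoxide formation by human 12-lipoxygenase from 40 uM arachidonic acid was followed colorimetrically via ferric-xylenol orange complex, using the 573/405 nm absorbance ratio. Enzyme concentration was 150 nM, with 30 min reaction at room temperature.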
ALDH1A1 inh = inhibitors of human aldehyde dehydrogenase 1A1. P00352. Purified ALDH1A1, NADH fluorescence, propionaldehyde substrate. Potency, µM (series often up to 75.3 µM), inactives show at the top dose activity, negative = inhibition, most hits filed as inhibitors. actives 7.3% (n = 220,000); active = well fitted inhibition curve with a large enough effect, not every such curve was filed as active; inconclusive = small, poorly fitted or top-dose-only effect, or another doubt; inactive = no such curve, though single readings can be large or run the other way;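 note: potency is the fitted concentration of half-maximal effect; plate controls were no enzyme wells and a reference inhibitor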
IMPase inh = cell-permeable inhibitors of inositol monophosphatase (IMPase); inhibition (IP1 accumulation), % at 46.1 µM; CHO-M1 cells, IP1 accumulation, HTRF TR-FRET ratio; 120,000 tested, under 10 active; AID 901; P97697; active = well fitted curve in the direction sought with a large enough effect in the signal ratio, not every such curve was filed as active; inconclusive = small, poorly fitted or top-dose-only effect, or a change in a side signal; inactive = no such curve, though single readings can be large or run the other way; the % refers to the signal ratio;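 note: cells stimulated with carbachol in lithium chloride buffer; plate controls were DMSO basal wells for no effect and reference inhibitor wells for full effect; higher means more IMPase inhibition seen as more IP1 and lower FRET ratio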
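Measured: the HTRF emission ratio (665/620 nm) plus the 620 nm donor channel, each fitted to the Hill equation to give AC50. Cells were CHO-M1 given compounds up to 46 uM and a 30 min carbachol stimulation at 37C.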
HPGD inh = blocks human HPGD enzyme activity; purified HPGD, NADH fluorescence kinetic, PGE2 substrate; Potency, µM, for the others: top-dose activity change, negative = inhibition, hits mostly inhibitors; actives 4.3% (n = 150,000); AID 894; active = well fitted inhibition curve with a large enough effect, not every such curve was filed as active; inconclusive = small, poorly fitted or top-dose-only effect, or another doubt; inactive = no such curve, though single readings can be large or run the other way; note: potency is the fitted concentration of half-maximal effect
Target sequence (P15428 whole entry, looked up): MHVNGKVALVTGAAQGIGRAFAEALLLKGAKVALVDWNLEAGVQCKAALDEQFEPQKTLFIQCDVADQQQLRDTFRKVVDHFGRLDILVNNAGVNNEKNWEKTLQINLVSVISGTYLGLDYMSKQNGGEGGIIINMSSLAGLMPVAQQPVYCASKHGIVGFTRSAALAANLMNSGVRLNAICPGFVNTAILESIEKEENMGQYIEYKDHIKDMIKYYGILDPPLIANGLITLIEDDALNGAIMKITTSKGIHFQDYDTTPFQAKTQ
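20 nM HPGD preincubated 15 min at room temperature with compound in 50 mM Tris-HCl pH 8, 0.01% Tween 20. Started with 1 mM NAD+ and 30 uM prostaglandin E2; NADH fluorescence (360/450 nm) read 5 times over 30-s intervals, last minus first.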
IMPase Li cell = membrane-permeable IMPase blocker, potentiated with lithium | actives 0.35% (n = 210,000) | AID 1457 | CHO-M1 cells, IP1 TR-FRET (IP-One), carbachol + lithium | Potency, µM (titrated, usually from 59.4 µM), without a hit: top-dose activity, negative = IMPase inhibition, usual class: inhibitors;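 note: IP1 builds up when IMPase is blocked and the TR-FRET signal falls; potency is the fitted concentration of half-maximal effect; plate controls were basal vehicle for no effect and high inhibitor control for full effect; nearly all actives have a fitted effect of over 50% in size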
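Readout is a homogeneous TR-FRET IP1 immunoassay (Ex 320, Em 665 and 620), where raised cytosolic IP1 lowers signal. Cells were CHO-M1 treated 30 min at 37C with test compounds plus a little lithium; AC50 values came from Hill-equation fitting.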
NPSR antag = neuropeptide S receptor (human) antagonism, cAMP. Q6W5P4. CHO-NPSR cells, cAMP TR-FRET, antagonist mode. Potency, µM (top dose mostly 38.3 µM), inactives show at the top dose activity change, negative = inhibition, hits mostly inhibitors. actives 1% (n = 220,000). AID 1461; note: potency is the fitted concentration of half-maximal effect; nearly all actives have a fitted effect of over 50% in size
Target sequence (Q6W5P4 whole entry, looked up): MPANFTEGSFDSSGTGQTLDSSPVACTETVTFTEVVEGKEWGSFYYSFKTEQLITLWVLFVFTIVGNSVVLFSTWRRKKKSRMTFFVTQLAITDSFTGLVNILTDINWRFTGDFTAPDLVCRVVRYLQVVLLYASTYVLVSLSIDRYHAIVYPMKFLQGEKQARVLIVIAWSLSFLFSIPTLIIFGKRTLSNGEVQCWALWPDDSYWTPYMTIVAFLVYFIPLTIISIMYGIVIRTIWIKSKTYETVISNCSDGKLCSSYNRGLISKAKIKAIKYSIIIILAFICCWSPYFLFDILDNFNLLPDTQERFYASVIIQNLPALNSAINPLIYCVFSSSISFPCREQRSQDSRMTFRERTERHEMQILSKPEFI
The depositor's hits bear a star; ? = inconclusive; . = not tested or not shown; [ ] = remark or other dose. Unless noted, calls come from the whole dose curve; as a rule, active = well fitted curve in the direction sought with a large enough effect; inconclusive = small, poorly fitted or top-dose-only effect, or another doubt; inactive = no such curve, though single readings can be large; an effect the other way counts as inactive or inconclusive. Unless noted, % is set by controls: 0 for no effect and ±100 for the full control effect.

SMILES	12-hLO inh	ALDH1A1 inh	IMPase inh	HPGD inh	IMPase Li cell	NPSR antag
Cc1ccc(-c2csc3nnc(SCC(=O)N4CCN(Cc5ccccc5)CC4)n23)cc1	-7%	14µM*	?	-12%	10%[38.3 µM]	-9%[46.1 µM]
c1ccc2c(c1)CC/C2=N/Nc1nc2ccccc2[nH]1	.	-9%	.	.	31%	7.9µM*
CN1c2ccccc2C2(C)CCCC3=Cc4cc([N+](=O)[O-])cc([N+](=O)[O-])c4OC312 (stereo not drawn)	3%	8%	.	-10%	8%	-42%
CCCn1c(N)c(C(c2ccc(OC)cc2)N2CCN(c3ccccc3)CC2)c(=O)[nH]c1=O (stereo not drawn)	-14%	2.5µM*	8	-19%	34%[38.3 µM]	-7%[46.1 µM]
CC/C(=N/Nc1ccccc1)c1cnnc(-c2ccccc2)n1	-13%	10µM*	-2	-19%	9%	-30%
Oc1ccc(C=NCC2COc3ccccc3O2)cc1 (stereo not drawn)	-2%	18µM*	1	-9%	5%[38.3 µM]	13%[46.1 µM]
COc1ccc(-c2nn(-c3ccccc3)cc2C(=O)NC(=S)Nc2cc(Cl)ccc2Cl)cc1	.	.	.	.	.	-18%
COc1ccc(C2C(C(=O)N3CCCCC3)CC(=O)N2c2ccc(OC)cc2)cc1 (stereo not drawn)	-4%	14µM*	0	-9%	5%[38.3 µM]	-10%[46.1 µM]
Cc1sc2ncn(Cc3ccccc3F)c(=O)c2c1C	.	-1%	.	.	1%	22%
O=C(Cn1nnc(-c2ccc(CN3CCOCC3)cc2)n1)N(c1ccccc1)c1ccccc1	.	11µM*	.	.	13%	15%
NC(=S)N/N=C/c1ccc(-c2ccccc2)o1	.	-15%	.	.	-7%	-47%
Cc1ccc(S(=O)(=O)NNc2nc3ccccc3nc2C(F)(F)F)cc1	?	7.1µM*	0	3.2µM*	2%[38.3 µM]	-21%[46.1 µM]
CC1=C(C(=O)OCC(C)C)C(c2ccccc2Cl)NC(=O)N1C (stereo not drawn)	-19%	20µM*	7	-17%	1%[38.3 µM]	4%[46.1 µM]
COc1cc(C#N)ccc1OCC(=O)Nc1cccc(S(=O)(=O)N2CCCC2)c1	.	13µM*	.	.	15%	0%
CN1CCN(c2ccc(C(=O)c3ccc(F)cc3)cc2)CC1	3%	-14%	-3	-10%	-4%[38.3 µM]	-11%[46.1 µM]
CC(=O)N(Cc1ccc(Br)cc1)c1cccc(C)c1C	.	?	.	.	13%	-53%
COC(=O)C1=NN(N=O)C2(CC(=O)N(c3cc(C)cc(C)c3)C2=O)C1 (stereo not drawn)	-11%	8.9µM*	2	32µM*	28%[38.3 µM]	7%[46.1 µM]
CCc1ccc2c(c1)C(NC(C)=O)C(=O)N2CC (stereo not drawn)	13%	22µM*	13	-12%	43%[38.3 µM]	-4%[46.1 µM]
COc1cc(/C=C/C(=O)NCCc2ccc(S(N)(=O)=O)cc2)ccc1OCC#N	.	.	.	.	.	11%
C=CCn1c(C)c(C(C)=O)c(N2CCCC2)nc1=S	-2%	0%	-2	-6%	-4%[38.3 µM]	-7%[46.1 µM]
Cc1ccc(-c2nc3ccccc3s2)cc1NC(=O)COc1ccccc1	.	.	-7	.	.	.
CC1CCN(C(=S)c2ccc(O)cc2)CC1	-10%	?	4	32µM*	-10%[38.3 µM]	-6%[46.1 µM]
O=C(COC(=O)COc1ccccc1)NCc1ccccc1	.	3%	.	.	1%	11%
COc1ccc(NC(=O)c2c([N+](=O)[O-])c(C(C)(C)C)nn2C)cc1	.	.	.	.	.	-33%
COc1ccc(C(=O)NC(=S)Nc2ccc3c4c(cccc24)CC3)cc1OC	2%	13µM*	.	-15%	3%	-3%
SMILES	12-hLO inh	ALDH1A1 inh	IMPase inh	HPGD inh	IMPase Li cell	NPSR antag
COc1cc(C(=O)OC(C)C(=O)N2CCc3ccccc3C2)ccc1OCC(=O)N1CCOCC1 (stereo not drawn)	-3%	1%	10	-6%	21%[38.3 µM]	-14%[46.1 µM]
Cc1ccc(NC(=O)CN2C(=O)N/C(=C/c3ccco3)C2=O)cc1	-25%	25µM*	2	-20%	-2%[38.3 µM]	-13%[46.1 µM]
Cc1ccc(Cl)cc1N1CCN(Cc2cc3c(cc2O)CCC3)CC1	4%	-4%	-4	-3%	44%[38.3 µM]	10µM*
CCc1ccccc1N(C1=NCCCS1)S(=O)(=O)c1ccc(C(C)(C)C)cc1	4%	0.79µM*	.	-17%	-2%	-27%
O=C(NCCn1cc(SCC(=O)N2CCOCC2)c2ccccc21)c1c(F)cccc1F	.	4%	.	.	-3%	9%
O=C(c1csc(Nc2ccccc2Cl)n1)N1CCCC1	5%	22µM*	5	16µM*	-4%	13%[46.1 µM]
CCOc1ccc(NC(=O)CSc2nc3nc4c(cc3c(=O)n2CC)COC(C)(C)C4)cc1	.	.	.	.	.	-19%
COc1cc(/C=C(/C#N)C(=O)NCCc2c[nH]c3ccccc23)ccc1OCc1ccccc1F	7%	10%	-17	-11%	-14%[38.3 µM]	?
CCCN1C(=O)/C(=C/c2ccc(N3CCCC3)c(C)c2)NC1=S	-19%	0.22µM*	14	-30%	9%[38.3 µM]	?
O=C(N/N=C/c1ccc(Cl)cc1Cl)C1CCN(c2ncc(C(F)(F)F)cc2Cl)CC1	1%	3.5µM*	2	-22%	-1%[38.3 µM]	-9%[46.1 µM]
COCCn1c(C)cc(C(=O)CSc2nnc(-c3cccnc3)n2-c2ccccc2F)c1C	-8%	1%	3	-5%	-3%[38.3 µM]	-15%[46.1 µM]
O=C(CCC(=O)Nc1nnc(C2CCCCC2)s1)NCc1cccs1	-3%	-15%	0	-11%	14µM*	5%[46.1 µM]
CCCc1cc(-c2n[nH]c(=S)n2CC)cs1	.	?	.	.	-1%	-4%
COC(=O)c1ccc(CSc2nnnn2-c2ccccc2)o1	5%	7.1µM*	3	-21%	11%[38.3 µM]	-5%[46.1 µM]
CC(=O)c1cc(NC(=O)c2ccccc2)c(=O)oc1C	.	20µM*	.	.	9%	4%
CC1(C)CC(=O)C(C2(O)C(=O)N(Cc3ccccc3)c3ccccc32)CO1 (stereo not drawn)	0%	0.032µM*	-3	-7%	11%[38.3 µM]	2%[46.1 µM]
CN1c2ccccc2C(C)(C)[C@]12C=Cc1cc(O)ccc1O2	-13%	-9%	5	-14%	53%[38.3 µM]	13µM*
O=C(CN1CCSC1=NCc1ccccc1)c1ccc(Cl)c(Cl)c1	-5%	13µM*	12	-14%	15%	-5%[46.1 µM]
N#C/C(=C(/O)CCl)c1nc2ccccc2[nH]1	.	-7%	.	.	1%	-21%
Cc1ccc(N2C(=O)c3ccccc3C2Nc2ccc(S(=O)(=O)N3CCOCC3)cc2)nc1 (stereo not drawn)	-1%	?	-5	-7%	4%[38.3 µM]	-14%[46.1 µM]
O=C(N/N=C/c1cccc([N+](=O)[O-])c1)c1ccc(COc2ccccc2-c2ccccc2)cc1	0%	8%	2	-12%	-3%	-22%
Cc1ccc(-c2ccc(/C=N/NC(N)=S)o2)cc1	.	.	.	.	.	6.3µM*
O=C(c1ccco1)N1CCN(S(=O)(=O)c2ccc([N+](=O)[O-])cc2)CC1	.	-15%	.	.	11%	-17%
